Measurements reported in PubChem BioAssay (EPA / NIEHS).
The source made the active and inactive calls. Rule for the calls: active = hit-call score of the fitted dose curve at least 0.9, where 1 is the maximum; inactive = score below 0.9.

Assays:
Conditions in all cases: mRNA level, 48 h; actives raise or lower the signal
[1] = read-out: Cytochrome P450 (CYP2B6), CYP2B6 (gene 1555); assay: LTEA_HepaRG_CYP2B6: Life Technologies and Expression Analysis (LTEA) Assay for Cytochrome P450 (CYP2B6) using HepaRG (AID 2283481)
Procedure, shortened: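 CYP2B6 transcript level quantified by qRT-PCR against three housekeeping genes, fitted bidirectionally relative to DMSO. HepaRG cultures received chemicals for 48 h, 8-point half-log series from 100 uM in 0.5% DMSO, duplicate wells, serum-free induction medium.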

[2] = read-out: Cytochrome P450 2C19 (Homo sapiens) (UniProt P33261); assay: LTEA_HepaRG_CYP2C19: Life Technologies and Expression Analysis (LTEA) Assay for CYP2C19 using HepaRG (AID 2283482)
Procedure, shortened: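 CYP2C19 transcript levels by qRT-PCR, normalized to three housekeeping genes, in HepaRG cells after 48 h chemical exposure. Eight-point half-log series topping at 100 uM, 0.5% DMSO vehicle. Increases and decreases both fitted against DMSO.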

[3] = read-out: CYP2C8 (gene 1558); assay: LTEA_HepaRG_CYP2C8: Life Technologies and Expression Analysis (LTEA) Assay for CYP2C8 using HepaRG (AID 2283483)
Procedure, shortened: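 HepaRG (human liver line), 48 h chemical exposure, 8-pt half-log series from 100 uM, 0.5% DMSO vehicle. Readout: CYP2C8 transcript by qRT-PCR, housekeeping-normalized. Bidirectional fit vs DMSO baseline.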

[4] = read-out: CYP2C9 (gene 1559); assay: LTEA_HepaRG_CYP2C9: Life Technologies and Expression Analysis (LTEA) Assay for CYP2C9 using HepaRG (AID 2283484)
Procedure, shortened: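 HepaRG, 48 h dosing, 8-pt half-log series, top 100 uM, 0.5% DMSO vehicle. Read-out: CYP2C9 transcript by TaqMan qRT-PCR, housekeeping-normalized (ACTB/GAPDH/POLR2A). Gain or loss fitted vs DMSO baseline.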

[5] = read-out: CYP2E1 (gene 1571); assay: LTEA_HepaRG_CYP2E1: Life Technologies and Expression Analysis (LTEA) Assay for CYP2E1 using HepaRG (AID 2283485)
Procedure, shortened: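 Assay uses 48 h exposure of HepaRG hepatic cells, eight concentrations to 100 uM. Expression of CYP2E1 is quantified by TaqMan qRT-PCR with ACTB, GAPDH and POLR2A normalization; curves fitted in both directions relative to vehicle.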

[6] = read-out: CYP4A11 (gene 1579); assay: LTEA_HepaRG_CYP4A11: Life Technologies and Expression Analysis (LTEA) Assay for CYP4A11 using HepaRG (AID 2283486)
Procedure, shortened: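 Readout is CYP4A11 transcript level by qRT-PCR, normalized to three housekeeping genes and fitted bidirectionally against 0.5% DMSO. Human HepaRG cells were treated 48 h, in duplicate, with an 8-point half-log series topping at 100 uM.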

[7] = read-out: Cytochrome P450 3A4 (Homo sapiens) (UniProt P08684); assay: LTEA_HepaRG_CYP3A4: Life Technologies and Expression Analysis (LTEA) Assay for CYP3A4 using HepaRG (AID 2283487)
Procedure, shortened: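 HepaRG, 48 h exposure, 8-pt CRC from 100 uM (half-log), 0.5% DMSO, duplicates; serum-free induction medium. Readout: CYP3A4 mRNA, qRT-PCR, ACTB/GAPDH/POLR2A normalization. Bidirectional fit vs DMSO.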

[8] = read-out: DNA damage-inducible transcript 3 (DDIT3), DDIT3 (gene 1649); assay: LTEA_HepaRG_DDIT3: Life Technologies and Expression Analysis (LTEA) Assay for DNA damage-inducible transcript 3 (DDIT3) using HepaRG (AID 2283488)
Procedure, shortened: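 Eight-point concentration-response (100 uM highest, half-log dilutions) in HepaRG, 48 h, duplicate wells. Endpoint: qRT-PCR mRNA, normalized (ACTB, GAPDH, POLR2A), bidirectional fitting with DMSO as baseline.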

[9] = read-out: Pro-epidermal growth factor (Homo sapiens) (UniProt P01133); assay: LTEA_HepaRG_EGF: Life Technologies and Expression Analysis (LTEA) Assay for Epidermal growth factor (EGF) using HepaRG (AID 2283489)
Procedure, shortened: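 EGF transcript measured by Fluidigm TaqMan qRT-PCR with three housekeeping genes for normalization, 48 h after dosing HepaRG cultures in duplicate (top 100 uM, half-log steps, 0.5% DMSO vehicle). Gain or loss relative to DMSO fitted.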

[10] = read-out: Early growth response protein 1 (EGR1) transcription factor, EGR1 (gene 1958); assay: LTEA_HepaRG_EGR1: Life Technologies and Expression Analysis (LTEA) Assay for Early growth response protein 1 (EGR1) transcription factor using HepaRG (AID 2283490)
Procedure, shortened: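 HepaRG, 48 h exposure, 8-pt half-log series from 100 uM, 0.5% DMSO vehicle; EGR1 transcript by TaqMan qRT-PCR (Fluidigm array), housekeeping-normalized; bidirectional fit relative to DMSO baseline.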

[11] = read-out: Ezrin (EZR), EZR (gene 7430); assay: LTEA_HepaRG_EZR: Life Technologies and Expression Analysis (LTEA) Assay for Ezrin (EZR) using HepaRG (AID 2283491)
Procedure, shortened: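 Read-out is EZR transcript level by qRT-PCR, normalized to three housekeeping genes and fitted bidirectionally against the DMSO control. Human HepaRG cells received test chemicals for 48 h at eight half-log concentrations up to 100 uM in 0.5% DMSO.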

[12] = read-out: Cytochrome P450 3A7 (Homo sapiens) (UniProt P24462); assay: LTEA_HepaRG_CYP3A7: Life Technologies and Expression Analysis (LTEA) Assay for CYP3A7 using HepaRG (AID 2283492)
Procedure, shortened: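 CYP3A7 transcript measured by qRT-PCR (ACTB, GAPDH, POLR2A normalization) after 48 h chemical exposure of HepaRG cells in duplicate. Eight half-log concentrations, maximum 100 uM, 0.5% DMSO vehicle; bidirectional curve fitting against DMSO baseline.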

[13] = read-out: CYP3A5 (gene 1577); assay: LTEA_HepaRG_CYP3A5: Life Technologies and Expression Analysis (LTEA) Assay for CYP3A5 using HepaRG (AID 2283493)
Procedure, shortened: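 Readout was CYP3A5 mRNA by qRT-PCR. HepaRG cultures were exposed for 48 h in serum-free induction medium to chemicals at up to 100 uM, and responses were fitted in both directions relative to DMSO vehicle.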

[14] = read-out: Fatty Acid-Binding Protein 1 (FABP1), FABP1 (gene 2168); assay: LTEA_HepaRG_FABP1: Life Technologies and Expression Analysis (LTEA) Assay for Fatty Acid-Binding Protein 1 (FABP1) using HepaRG (AID 2283494)
Procedure, shortened: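 qRT-PCR readout of FABP1 transcript (normalized to three housekeeping genes) after 48 h chemical exposure of HepaRG cells; eight concentrations, half-log steps, max 100 uM, 0.5% DMSO vehicle; gain or loss fitted relative to DMSO baseline.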

[15] = read-out: Cytochrome P450 4A22 (Homo sapiens) (UniProt Q5TCH4); assay: LTEA_HepaRG_CYP4A22: Life Technologies and Expression Analysis (LTEA) Assay for Cytochrome P450 4A22 (CYP4A22) using HepaRG (AID 2283495)
Procedure, shortened: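 Gene expression measured by qRT-PCR against three housekeeping genes (ACTB, GAPDH, POLR2A), with gain or loss fitted relative to 0.5% DMSO vehicle. HepaRG cultures received 48 h chemical treatment, top concentration 100 uM, half-log steps, duplicate wells.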

[16] = read-out: Cytochrome P450 7A1 (Homo sapiens) (UniProt P22680); assay: LTEA_HepaRG_CYP7A1: Life Technologies and Expression Analysis (LTEA) Assay for Cytochrome P450 7A1 (CYP7A1) using HepaRG (AID 2283496)
Procedure, shortened: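 Using 0.5% DMSO as vehicle and baseline, chemicals were tested in duplicate over an 8-point range from 100 uM on HepaRG cells for 48 h; qRT-PCR signals were normalised to ACTB, GAPDH and POLR2A.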

[17] = read-out: growth arrest and DNA damage 45 (GADD45G), GADD45G (gene 10912); assay: LTEA_HepaRG_GADD45G: Life Technologies and Expression Analysis (LTEA) Assay for growth arrest and DNA damage 45 (GADD45G) using HepaRG (AID 2283499)
Procedure, shortened: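 GADD45G transcript level by qRT-PCR (housekeeping-normalized: ACTB, GAPDH, POLR2A) after 48 h chemical treatment of a single HepaRG lot in serum-free induction medium; eight-point half-log series up to 100 uM in 0.5% DMSO, duplicates, up- or down-regulation scored.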

Measured: AC50

Chain of Cytochrome P450 2C19 (Homo sapiens) (P33261 whole entry, looked up): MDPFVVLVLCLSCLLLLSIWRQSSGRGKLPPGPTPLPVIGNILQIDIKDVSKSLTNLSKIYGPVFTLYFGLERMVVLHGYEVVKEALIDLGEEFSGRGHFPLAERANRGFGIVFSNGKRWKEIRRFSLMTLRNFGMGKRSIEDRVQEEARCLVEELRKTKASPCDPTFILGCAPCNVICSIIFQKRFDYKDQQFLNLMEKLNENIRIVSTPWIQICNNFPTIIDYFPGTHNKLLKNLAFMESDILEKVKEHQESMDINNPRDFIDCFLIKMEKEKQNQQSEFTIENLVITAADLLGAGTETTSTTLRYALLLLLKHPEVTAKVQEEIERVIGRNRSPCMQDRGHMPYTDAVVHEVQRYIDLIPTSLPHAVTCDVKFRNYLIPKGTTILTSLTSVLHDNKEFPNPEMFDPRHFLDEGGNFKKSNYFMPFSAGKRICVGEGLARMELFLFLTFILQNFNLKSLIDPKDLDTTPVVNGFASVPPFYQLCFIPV
Chain of Cytochrome P450 3A4 (Homo sapiens) (P08684 whole entry, looked up): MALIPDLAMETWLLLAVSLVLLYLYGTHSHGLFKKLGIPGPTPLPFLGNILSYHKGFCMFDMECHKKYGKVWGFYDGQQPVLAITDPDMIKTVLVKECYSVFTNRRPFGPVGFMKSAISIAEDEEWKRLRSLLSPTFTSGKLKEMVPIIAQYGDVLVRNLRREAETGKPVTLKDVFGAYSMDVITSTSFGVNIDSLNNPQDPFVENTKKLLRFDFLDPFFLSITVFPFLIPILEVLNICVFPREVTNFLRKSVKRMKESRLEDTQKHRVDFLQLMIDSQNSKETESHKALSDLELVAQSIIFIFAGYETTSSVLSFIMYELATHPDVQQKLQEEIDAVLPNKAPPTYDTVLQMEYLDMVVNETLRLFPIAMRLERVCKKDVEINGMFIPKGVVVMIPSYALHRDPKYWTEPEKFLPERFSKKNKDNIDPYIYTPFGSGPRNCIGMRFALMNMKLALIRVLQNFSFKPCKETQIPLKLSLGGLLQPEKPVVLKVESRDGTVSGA
Chain of Cytochrome P450 3A7 (Homo sapiens) (P24462 whole entry, looked up): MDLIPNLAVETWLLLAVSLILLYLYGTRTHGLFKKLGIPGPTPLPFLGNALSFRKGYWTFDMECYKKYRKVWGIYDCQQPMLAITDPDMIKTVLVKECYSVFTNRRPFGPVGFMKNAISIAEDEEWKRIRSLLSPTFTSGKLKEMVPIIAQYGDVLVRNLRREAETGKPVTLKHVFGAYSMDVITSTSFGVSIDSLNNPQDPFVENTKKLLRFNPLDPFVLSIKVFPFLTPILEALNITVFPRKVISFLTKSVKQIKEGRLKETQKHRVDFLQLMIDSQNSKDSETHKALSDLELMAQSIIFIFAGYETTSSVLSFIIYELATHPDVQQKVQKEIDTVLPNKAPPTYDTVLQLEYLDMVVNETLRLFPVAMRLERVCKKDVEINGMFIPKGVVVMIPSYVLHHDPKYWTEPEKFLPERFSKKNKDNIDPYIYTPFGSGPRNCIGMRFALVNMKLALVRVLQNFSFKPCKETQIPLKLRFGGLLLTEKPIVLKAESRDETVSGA

CC(C)N(C(=O)COc1nnc(C(F)(F)F)s1)c1ccc(F)cc1
active: [5] 42.2 µM | [14] 23 µM | [16] 24.7 µM
inactive: all other assays above

CCC(C)(C)C(=O)OC1=C(c2ccc(Cl)cc2Cl)C(=O)OC12CCCCC2
active: [5] 23.1 µM | [7] 25 µM | [12] 25.5 µM
inactive: all other assays above

CC(C)(C)C(O)/C(=C\c1ccc(Cl)cc1Cl)n1cncn1 (stereo unspecified)
inactive: [4] | [9] | [12] | [13]
active: [1] 0.748 µM | [2] 4.01 µM | [3] 3.88 µM | [5] 12.9 µM | [6] 21.9 µM | [7] 84.5 µM | [8] 29.4 µM | [10] 33.8 µM | [11] 86.6 µM | [14] 30.5 µM | [15] 21.1 µM | [16] 32.6 µM | [17] 29.5 µM

CCN(CC)C(=O)SCc1ccc(Cl)cc1
active: [1] 4.36 µM | [2] 17.7 µM | [5] 27.3 µM | [7] 9.92 µM | [14] 15.4 µM
inactive: all other assays above

CC(C)OC(=O)Nc1cccc(Cl)c1
active: [1] 50 µM
not listed: [5]
inactive: all other assays above

CC1(c2ccc(Oc3ccccc3)cc2)OC(=O)N(Nc2ccccc2)C1=O (stereo unspecified)
active: [1] 8.83 µM | [2] 26.3 µM | [3] 15.9 µM | [4] 17.4 µM | [5] 5.56 µM | [6] 8.16 µM | [7] 26.2 µM | [8] 8.41 µM | [10] 82.1 µM | [11] 4.5 µM | [12] 24.8 µM | [13] 90.2 µM | [14] 18.7 µM | [15] 9.55 µM | [16] 12.3 µM | [17] 12.3 µM
inactive: [9]
